Compound activity deposited in PubChem by National Center for Advancing Translational Sciences (NCATS).
DT40 TDP1 no CPT: qHTS for Inhibitors of human tyrosyl-DNA phosphodiesterase 1 (TDP1): qHTS in cells in absence of CPT. 15% of 420,000 active. Potency, µM (doses to about 46.2 µM), for the others: at the highest dose activity change, negative = growth inhibition, most hits filed as inhibitors. DT40 Tdp1-/- hTDP1 cells, no CPT, ATP luminescence, 48 h; also: potency is read from the fitted curve at half-maximal effect; % is scaled to controls: 0 for no effect and ±100 for the full control effect; nearly all actives have a fitted effect of over 55% in size
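No-CPT arm: Tdp1-/-;hTDP1 DT40 cells (400/well) plus compounds, incubated ≥48 hr at 37 °C. Readout CellTiter-Glo luminescence.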
TGFb inhibitor: blocks TGF-b signaling. HepG2 CAGA-GFP TGF-b/SMAD3 reporter, GFP fluorescence, 18 h; TGF-beta stimulated, 500 pg/mL final. Potency, µM (titrated, usually from 46.1 µM), inactives show at the top dose activity, negative = inhibition, most hits filed as inhibitors. 1.2% of 410,000 active. AID 588855; also: potency is read from the fitted curve at half-maximal effect; % is scaled to controls: 0 for no effect and ±100 for the full control effect; nearly all actives have a fitted effect of over 65% in size
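Read-out: total well GFP (ex488/em500-530) summed from mean per-cell fluorescence. Cells: HEPG2 CAGA-GFP, 1% FBS DMEM, 18 h at 37 degrees C with 500 pg/mL final TGF-beta. Unstimulated wells served as the full-inhibition control; stimulated DMSO wells = 0%.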
IL-1B inflam inh: blocks inflammasome-driven IL-1 beta release | THP-1 LPS/ATP IL-1B secretion, AlphaLISA, 16 h; stronger effect = lower value | activity change, % at 57.5 µM | 4.7% of 360,000 active | AID 743279; in the data active = activity change below about -50%; inconclusive = mostly about -30% to -49%; also: % is scaled to controls: 0 for no effect and ±100 for the full control effect
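THP-1 cells pretreated 1 hr with compounds (up to 57.5 uM final), then stimulated with LPS (250 ng/mL final) plus ATP (1.25 mM final); secreted IL-1B measured by AlphaLISA after 16 hr, decreased signal indicating inhibition.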
DT40 TDP1 CPT: DT40-hTDP1 cell growth loss with CPT; Potency, µM (doses to about 46.2 µM), for inactives: at the highest dose activity change, negative = growth inhibition, hits mostly inhibitors; chicken DT40 Tdp1-/-;hTDP1 cells + 20 nM CPT, ATP luminescence, 48 h; 12% of 420,000 active; also: potency is read from the fitted curve at half-maximal effect; % is scaled to controls: 0 for no effect and ±100 for the full control effect; nearly all actives have a fitted effect of over 55% in size
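Chicken DT40 Tdp1-/- cells stably complemented with human TDP1 were seeded at 400 cells/well in medium containing 20 nM camptothecin, exposed to pin-transferred compounds, and grown at 37 °C for at least 48 hr. Viability was read as ATP luminescence.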
HepG2 tox: HepG2 cytotoxicity, counter-screen for TGF-b inhibitors | HepG2 CAGA-GFP viability, ATP luminescence, 18 h | Potency, µM (highest dose often 46.1 µM), inactives show at the highest dose activity change, negative = cytotoxicity, actives largely listed as cytotoxic | 0.76% of 410,000 active; also: potency is read from the fitted curve at half-maximal effect
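HepG2 CAGA-GFP cells (1000/well, DMEM with 1% FBS) received compound, then TGF-beta at 500 pg/mL final, and were incubated 18 hours at 37 degrees C. Viability was read by CellTiter-Glo luminescence. Media-only wells were set as complete cell-killing and DMSO as no toxicity.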
TDP1 inh: blocks human tyrosyl-DNA phosphodiesterase 1; AID 485290; Potency, µM (highest dose often 130 µM), without a hit: top-dose activity change, negative = inhibition, hits mostly inhibitors; 0.28% of 350,000 active; recombinant TDP1, AlphaScreen DNA substrate cleavage; also: potency is read from the fitted curve at half-maximal effect; % is scaled to controls: 0 for no effect and ±100 for the full control effect; nearly all actives have a fitted effect of over 40% in size
Target sequence (Q9NUW8 whole entry, looked up): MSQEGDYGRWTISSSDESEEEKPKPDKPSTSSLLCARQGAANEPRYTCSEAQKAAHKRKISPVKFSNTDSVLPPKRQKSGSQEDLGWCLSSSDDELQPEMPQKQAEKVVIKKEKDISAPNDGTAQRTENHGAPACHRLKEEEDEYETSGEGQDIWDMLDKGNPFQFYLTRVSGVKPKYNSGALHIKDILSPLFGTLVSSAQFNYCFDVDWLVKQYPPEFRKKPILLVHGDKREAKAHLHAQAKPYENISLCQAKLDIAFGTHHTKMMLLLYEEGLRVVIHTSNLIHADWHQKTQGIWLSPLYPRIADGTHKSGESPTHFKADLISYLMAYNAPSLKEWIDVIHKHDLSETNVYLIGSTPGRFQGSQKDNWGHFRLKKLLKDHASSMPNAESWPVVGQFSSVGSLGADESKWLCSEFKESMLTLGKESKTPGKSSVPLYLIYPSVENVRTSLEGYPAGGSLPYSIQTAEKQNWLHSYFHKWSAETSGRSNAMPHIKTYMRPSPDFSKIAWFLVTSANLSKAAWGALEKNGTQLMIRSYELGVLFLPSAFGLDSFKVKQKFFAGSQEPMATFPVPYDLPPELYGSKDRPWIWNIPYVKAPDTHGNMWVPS
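Steps: enzyme plus compound, 15 min RT; add biotin/phosphotyrosine-FITC oligonucleotide (15 nM final), react 5 min; add donor/acceptor beads (10 ug/ml final), 10 min; read AlphaScreen. Tdp1 at 1 nM final.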
The depositor's hits bear a star; ? = inconclusive; nt = no result given; [ ] = remark or other dose. A selection: hits, their analogues and other compounds. The true share with any hit is near 19%. Unless noted, calls follow the shape of the dose curve; as a rule, active = well fitted curve in the direction sought with a large enough effect; inconclusive = small, poorly fitted or top-dose-only effect, or another doubt; inactive = no such curve, though single readings can be large; an effect the other way counts as inactive or inconclusive.

SMILES	DT40 TDP1 no CPT	TGFb inhibitor	IL-1B inflam inh	DT40 TDP1 CPT	HepG2 tox	TDP1 inh
COc1cccc(/C=C/c2nc(C#N)c(N(C)Cc3ccccc3)o2)c1	23µM*	-16%	nt	?	2%	-5%
COc1cc(C2c3c(oc4ccc(C)cc4c3=O)C(=O)N2Cc2ccccc2)ccc1O (centres undefined)	0%	-15%	nt	0%	-14%	-3%
COc1cccc(CN2C(=O)C(C)N(C(=O)c3ccccc3)c3ccccc32)c1 (centres undefined)	6.5µM*	-14%	-4	13µM*	-6%	nt
COc1ccc(C2=NOC(C(=O)NCc3ccc(F)cc3)C2)cc1OC (centres undefined)	5.8µM*	?	56	5.8µM*	-3%	2%
O=C(COc1ccc(F)cc1)N1c2ccccc2CCc2ccccc21	18µM*	?	-19	?	-19%	2%
Cc1c(CNC2CCCCCC2)c(C(=O)O)c(C)n1Cc1ccc(F)cc1	-11%	-11%	nt	5%	19%	3%
COCC(=O)N1CCC(Oc2ccc(C(=O)NCc3cc(C(C)C)no3)cc2)CC1	-5%	-5%	11	-13%	-1%	6%
N/C(Cc1ccc([N+](=O)[O-])cc1)=N\OC(=O)c1ccc(Br)cc1	?	7%	?	?	-2%	8%
CCOc1cc(/C=C2/SC(=S)N(Cc3ccccc3)C2=O)ccc1O	?	-17%	-7	?	-33%	12%
O=c1c2ccccc2nc2c3ccccc3cnn12	?	-2%	0	?	-28%	8%
COc1ccc(C(=O)NCCn2cc(SCc3cccc(F)c3)c3ccccc32)cc1OC	4.6µM*	?	nt	9.2µM*	-22%	5%
Cc1ccc(CNC(=O)CN2CCN(Cc3ccc(F)cc3)C2=O)cc1	-24%	-24%	nt	-5%	-1%	2%
CCOC(=O)C1(C)CCCN(C(=O)Cc2ccc3ccccc3c2)C1 (centres undefined)	9.2µM*	8%	43	29µM*	-9%	nt
COc1ccc(CC(=O)OCC(=O)Nc2cc(S(=O)(=O)N3CCOCC3)ccc2N2CCCC2)cc1	-7%	-12%	23	0%	0%	4%
CCCCNc1ccc(C(CC(N)=O)NC(=O)c2cc(C)cc(C)c2)cc1[N+](=O)[O-] (centres undefined)	-9%	6%	43	1%	-18%	nt
COc1cccc(-c2sc3ccccc3c2-c2ccc(OCCN3CCCCC3)cc2)c1	18µM*	1%	?	?	-41%	8%
COC(=O)[C@]12CCCCC=C1N(CCc1ccc(OC)c(OC)c1)C(=O)[C@H](CC(=O)N1CCOCC1)C2	2%	nt	-11	7%	nt	nt
CCC(C)c1ccc(-c2cc(C(=O)OCC(=O)Nc3cc(C)on3)c3ccccc3n2)cc1 (centres undefined)	16µM*	6%	12	?	-22%	6%
C=C(C(=O)Nc1ccccc1)c1ccc(C)cc1	-25%	19%	-27	?	-20%	-5%
Cc1ccc(C(=O)Nc2cccc(-c3nc(CNC(=O)c4cccc(N(C)C)c4)c(C)o3)c2)s1	16µM*	nt	nt	4%[9.04 µM]	nt	nt
O=[N+]([O-])c1cc([N+](=O)[O-])c2cccnc2c1Oc1ccccc1O	1.8µM*	-4%	26	2.6µM*	3%	8%
COCCCNC(=O)Cn1c(=O)n(-c2cccc(C)c2)c(=O)c2c1c1cc(C)ccc1n2C	?	-13%	nt	-23%	-3%	-4%
C/C(=N\NC(=O)c1cc(-c2ccccc2C)nc2ccccc12)c1cccnc1	?	-1%	-4	?	-8%	6%
CCN1C(=O)C2(c3ccccc31)c1c(oc3ccc(F)cc3c1=O)C(=O)N2CCCOC (centres undefined)	-8%	-3%	nt	?	-20%	1%
